# ELG1 genotoxic: genotoxicity induction in ELG1-luciferase HEK293T cells. Potency, µM (doses to about 46 µM), for the others: at the top dose activity change, positive = activation, usual class: activators. 1.3% of 330,000 active. HEK293T ELG1-luciferase reporter, luminescence, 16 h; further: % of control where 0% means no effect; nearly all actives have a fitted effect of over 60% in size
#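 Quantitative HTS format in 1536-well plates. HEK293T ELG1-luciferase reporter cells receive test compound and are incubated 16 hr at 37 °C, 5% CO2; ONE-Glo added, 30 min room temperature, then luminescence read.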
# SMN2 splice up: increases expression of the SMN2 splice variant. AID 1458. 2.8% of 210,000 active. Potency, µM (doses to about 46.1 µM), without a hit: at the top dose activity change, positive = activation, usual class: activators. HEK293 SMN2-luciferase splicing reporter, luminescence, 30-36 h; further: % of control where 0% means no effect; nearly all actives have a fitted effect of over 55% in size
#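 qHTS luciferase splicing reporter: luminescence rises when SMN2 exon 7 is included in transfected HEK293 cells. Compound exposure lasted 30-36 h at 37C, with 4.5 mM final sodium butyrate as control, followed by a ONE-Glo read.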
# Rab9 promoter act: activators of Rab9 promoter. Huh7 Rab9 promoter-luciferase reporter, luminescence, 24 h. Potency, µM (series often up to 9.22 µM), without a hit: at the top dose activation, negative = inhibition, most hits filed as activators. 2.8% of 320,000 active. AID 485297; further: % of control where 0% means no effect; nearly all actives have a fitted effect of over 60% in size
#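 Luminescence from Amplite-detected luciferase (10 minutes, ambient) reports Rab9 promoter activation. Before that, stable Rab9-luciferase Huh7 cells (1500/well, reduced-serum OP-MEM I plus 10% FBS) were exposed to compound for 24 hours at 37C.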
# NPC1 prom act: activates the NPC1 promoter. Potency, µM (top dose mostly 9.22 µM), inactives show top-dose activation, most hits filed as activators. 2.4% of 320,000 active. Huh7 NPC1 promoter luciferase reporter, 24 h; further: % of control where 0% means no effect; nearly all actives have a fitted effect of over 60% in size
#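 Huh7 cells stably carrying NPC1 promoter–luciferase, plated in Opti-MEM with 10% FBS for 2 h, were exposed to compound in DMSO for 24 h at 37 °C; luciferase reagent was added for 10 min and luminescence read.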
# FLuc counter: counter-screen for miR-21 project: firefly luciferase inhibitors or activators; purified FLuc, Km substrates, luminescence inhibition; P08659; 6.9% of 360,000 active; Potency, µM (top dose mostly 57.5 µM), without a hit: top-dose activity change, negative = inhibition, actives largely listed as inhibitors;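 further: plate controls were vehicle for no effect and reference inhibitor for full effect; nearly all actives have a fitted effect of over 55% in size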
# Target sequence (P08659 whole entry, looked up): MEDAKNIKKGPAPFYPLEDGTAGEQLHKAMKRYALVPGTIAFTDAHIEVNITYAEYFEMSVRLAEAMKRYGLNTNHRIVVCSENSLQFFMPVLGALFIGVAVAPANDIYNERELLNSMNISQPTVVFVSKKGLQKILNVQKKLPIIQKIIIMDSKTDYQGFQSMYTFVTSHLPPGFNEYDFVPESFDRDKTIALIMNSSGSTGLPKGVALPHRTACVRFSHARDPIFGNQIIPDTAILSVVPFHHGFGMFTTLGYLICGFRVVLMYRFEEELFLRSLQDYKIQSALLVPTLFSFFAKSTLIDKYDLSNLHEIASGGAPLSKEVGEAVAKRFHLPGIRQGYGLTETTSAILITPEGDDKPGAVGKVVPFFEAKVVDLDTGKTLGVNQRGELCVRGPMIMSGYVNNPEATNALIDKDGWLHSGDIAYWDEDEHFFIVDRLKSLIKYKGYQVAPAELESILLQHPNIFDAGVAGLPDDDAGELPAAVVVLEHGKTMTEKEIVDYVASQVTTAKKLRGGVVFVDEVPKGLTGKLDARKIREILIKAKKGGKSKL
#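 Purified P. pyralis luciferase, 10 nM final, with Km-level 10 uM D-luciferin and 10 uM ATP in 50 mM Tris acetate pH 7.5, 10 mM Mg acetate, 0.01% Tween-20, 0.05% BSA; 6-point qHTS titration about 60 µM downward; luminescence read.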
# Active calls of the source: *; u = inconclusive; x = no result given. In the library only some 7.4% were active in any assay of this set; here they are far more common. The call rests on the fitted dose curve; in most records, active means well fitted curve in the direction sought with a large enough effect; inconclusive means small, poorly fitted or top-dose-only effect, or another doubt; inactive means no such curve, though single readings can be large; an effect the other way counts as inactive or inconclusive. Potency means the concentration at half of the fitted maximal effect.
SMILES,ELG1 genotoxic,SMN2 splice up,Rab9 promoter act,NPC1 prom act,FLuc counter
CCCN1C=CC(=C/C=C(\C#N)C(=O)OCC)C=C1,u,14.1µM*,3.98µM*,3.98µM*,6.01µM*
Cc1cc2ccccn2c1C(=O)Nc1ccccc1,u,u,u,27.5%,10.7µM*
Nc1ncnc2nc(Cl)[nH]c12,x,2.2%,x,x,x
N#C/C(=C/c1ccc(N2CCCCC2)cc1)c1cccc(F)c1,18.4µM*,u,3.16µM*,3.98µM*,5.36µM*
O=S(=O)(Nc1cccc(-c2ccc(N3CCCC3)nn2)c1)c1ccc(F)c(C(F)(F)F)c1,x,x,x,x,19µM*
Cc1ccc2cc3cc(C(=O)N(C)c4ccccc4C)oc3nc2c1,x,15.8µM*,x,x,6.75µM*
COc1ccc(-c2[nH]n(-c3ccc([N+](=O)[O-])cc3)c(=O)c2C=NCCN2CCNCC2)cc1,u,x,0.447µM*,0.708µM*,0.953µM*
Cc1cc(NC(=O)CSc2ccccn2)cc(NC(=O)CSc2ccccn2)c1,-7.0%,x,4.8%,0.3%,4.2%
CCOC(=O)C1CCN(C(=O)C2CCCN2S(=O)(=O)c2ccc(Cl)cc2)CC1 (stereo not drawn),-5.1%,x,-0.2%,0.5%,0.3%
CCOC(=O)c1ccc(-c2ccc(/C=C(\C#N)C(=O)Nc3cccc(C)c3)o2)cc1,x,x,x,x,-3.7%
CCCCCn1c(-c2ccco2)nc2nc3ccccc3nc21,-25.6%,8.5%,1.8%,-2.3%,u
CC1Oc2ccccc2C=C1/C=C1/SC(N2CCOCC2)=NC1=O (stereo not drawn),11.5%,21.3%,u,20.0%,21.3µM*
Cn1cnnc1SCC(=O)Nc1ccc(F)cc1,0.8%,x,10.0%,0.5%,-2.2%
Cc1ccc(C(=O)/C=C/c2ccc3c(c2)OCCO3)c(O)c1,u,x,3.55µM*,u,1.07µM*
CN1c2ccccc2-c2nc(SCC(=O)Nc3ccccc3C(F)(F)F)ncc2S1(=O)=O,x,x,x,x,-2.8%
CCCCC/C=C\C[C@@H]1O[C@H]1/C=C/C(O)C/C=C\CCCC(=O)O (stereo partly drawn),x,-3.5%,x,x,x
CCN(CC)c1ccc(C(=O)Nc2ccccc2)cc1[N+](=O)[O-],0.2%,11.2µM*,u,u,12µM*
CCCCCCSc1ccc(-c2nc3ccccn3c2NCCCC)cc1,1.2%,x,0.6%,-1.0%,u
Clc1ccc(-c2nc3nc4ccccc4nc3n2Cc2ccco2)cc1,23.1µM*,17.8µM*,3.8%,0.4%,u
COc1cccc(CC(=O)Nc2cc(S(=O)(=O)N3CCOCC3)ccc2OC)c1,-0.2%,x,-0.9%,0.1%,2.5%
O=C(NNC(=O)c1ccco1)c1ccccc1,12.6%,u,-2.5%,0.3%,-1.9%
Cc1c(C(=O)c2ccccc2)oc2ccc3ccccc3c12,u,x,3.16µM*,u,4.78µM*
O=C(N/N=C(/c1ccccc1)c1ccncc1)c1ccc2c(c1)OCO2,-0.8%,-11.8%,2.3%,-0.5%,-2.1%
NS(=O)(=O)c1ccc(NC(=O)COC(=O)c2ccc3c(c2)OCCO3)cc1,-2.9%,18.0%,1.0%,0.8%,5.5%
Cn1c(SCc2cccc(F)c2)nc2c([nH]c3ccccc32)c1=O,x,x,x,x,-3.0%
SMILES,ELG1 genotoxic,SMN2 splice up,Rab9 promoter act,NPC1 prom act,FLuc counter
Cc1cc(OCC(=O)Nc2ccc(C(=O)OC3CCCCC3)cc2)ccc1Cl,x,-7.0%,x,x,-4.7%
CCCCOC(=O)c1cccc(NC(=O)c2cc3ccccc3o2)c1,x,3.55µM*,x,x,8.49µM*
N#Cc1ccccc1Sc1ccccc1C(=O)Nc1ccc2ccccc2c1,-1.6%,-10.0%,-6.0%,-1.2%,-3.3%
CC(C)CC1NC(=O)c2cc(Cl)ccc2-n2c1nc1cc(F)ccc1c2=O (stereo not drawn),-2.5%,x,x,x,x
Cc1nn(C(C)C(=O)N2CCCCC2)c(=O)c2c1sc1ccccc12 (stereo not drawn),-3.9%,-10.1%,9.4%,-4.5%,-3.7%
Cc1nnc(SCC(=O)c2cc(C)n(-c3ccc4c(c3)OCO4)c2C)s1,u,x,u,24.7%,23.9µM*
O=C(Nc1nc2c(F)cc(F)cc2s1)c1ccc2c(c1)OCCO2,x,x,0.316µM*,0.794µM*,0.601µM*
Cc1cc(C)n(C(C)Sc2ccccc2)n1 (stereo not drawn),3.1%,x,-5.3%,-2.7%,-0.5%
COc1ccccc1-n1cc(C(=O)NCC(=O)N2CCN(c3ccccc3)CC2)c2ccccc2c1=O,15.3%,u,u,27.9%,0.757µM*

# High-throughput results from PubChem BioAssay.
